Target: Carbonic anhydrase 2 (Homo sapiens) (UniProt P00918)
Test: CAII small-molecule binders, profiling panel, biochemical, small-molecule microarray, Alexa647-labelled CAII (AID 1122)
Details: CAII-A647 binding fluorescence, higher = more signal

Compared with COC(=O)[C@H](C)NC(=O)CCC1CC(OC(=O)NCCc2ccc(F)cc2)CC2(CCCC(COC(=O)NCCc3ccc(Cl)cc3)O2)O1 (some centres not stated), CCOC(=O)[C@H](Cc1ccccc1)NC(=O)CCC1CC(OC(=O)NCc2ccc3c(c2)OCO3)CC2(CCCC(COC(=O)NCC3CCCCC3)O2)O1 (some centres not stated) is higher in composite z-score: 0.0606 for the first, 0.579 for the second.

Compared with C=COC[C@H]1CN2[C@@H](CC[C@@H](C)[C@@H]2c2ccc(Br)cc2)C(=O)O1, COC(=O)[C@@H]1CC[C@H](C)[C@@H](c2ccc(C)cc2)N1C(=O)c1ccc(C=NOC[C@@H](O)COCc2ccco2)cc1 is lower in composite z-score: 0.459 for the first, -0.746 for the second.

Compared with CN1C(=O)C2C=CC(C(O)c3ccc(Br)cc3)N(N(c3ccccc3)c3ccccc3)C2C1=O (configuration not stated), O=C1[C@H]2[C@H]3[C@H](O)[C@H](O)CC(=NOCc4ccccc4)[C@@H]3CC[C@H]2C(=O)N1Cc1ccccc1 is higher in composite z-score: 0.106 for the first, 0.251 for the second.

First: COC(=O)[C@H](C)NC(=O)[C@@H](C)CO
Second: C=C(CCCC)C(=O)CC[C@@H](OC(C)=O)c1cccc(OCCO)c1
The composite z-score of the first is lower: 0.516 for the first, 0.767 for the second.

Going from CC(C)[C@@H](OCc1ccccc1)[C@H](C)C=NOC[C@@H](C)[C@H](OCc1ccccc1)C(C)C to CCOC(=O)[C@H](Cc1ccccc1)NC(=O)CCC1CC(OC(=O)NCc2ccc3c(c2)OCO3)CC2(CCCC(COC(=O)NCC(c3ccccc3)c3ccccc3)O2)O1 (some centres not stated), the composite z-score rises from -0.265 to 0.28.

First: Cc1cc2c(nc1C)CCCN2CC(O)CN1CCN(C)CC1 (configuration not stated)
Second: C#CCCCON=C1C[C@@H](O)[C@@H](O)[C@@H]2[C@@H]3C(=O)N(c4cccc(Oc5ccccc5)c4)C(=O)[C@@H]3CC[C@@H]12
The composite z-score of the first is higher: 0.622 for the first, 0.256 for the second.

From PubChem BioAssay
